Cruzain inh noDet: inhibitors of Trypanosoma cruzi cruzain without detergent; P25779; purified cruzain, Z-FR-AMC fluorescence, no detergent; Potency, µM, for the others: max response, negative = inhibition, usual class: inhibitors; actives 2.3% (n = 200,000);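 also: potency is read from the fitted curve at half-maximal effect; plate controls were enzyme without inhibitor for no effect and buffer without enzyme for full effect; nearly all actives have a fitted effect of over 40% in size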
Target sequence (P25779 123-467 limits assumed): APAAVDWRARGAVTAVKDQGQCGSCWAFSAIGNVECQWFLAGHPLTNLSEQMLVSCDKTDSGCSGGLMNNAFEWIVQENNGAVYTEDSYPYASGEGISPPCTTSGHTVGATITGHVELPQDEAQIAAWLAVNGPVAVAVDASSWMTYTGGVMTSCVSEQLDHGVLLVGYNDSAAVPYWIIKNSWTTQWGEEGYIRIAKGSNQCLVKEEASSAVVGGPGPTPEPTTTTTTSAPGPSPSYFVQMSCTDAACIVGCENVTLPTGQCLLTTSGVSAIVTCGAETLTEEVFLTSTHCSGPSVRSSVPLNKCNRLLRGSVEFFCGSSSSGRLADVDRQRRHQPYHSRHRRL
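Detergent-free condition (0.00005% Triton X-100) in acetate buffer pH 5.5 with DTT. 1.5 nM enzyme and compound were pre-mixed 15 min, then 2 uM Z-FR-AMC substrate added; reaction progress from fluorescence change between first and third reads (60 s).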
Cruzain Triton: cruzain (T. cruzi) inhibition with detergent; purified cruzain, Z-FR-AMC fluorescence, 0.01% Triton; Potency, µM, inactives show max response, negative = inhibition, usual class: inhibitors; P25779; actives 0.43% (n = 200,000);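 also: potency is read from the fitted curve at half-maximal effect; plate controls were neutral wells for no effect and buffer without enzyme for full effect; nearly all actives have a fitted effect of over 40% in size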
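Detergent-containing run (0.01% Triton X-100) in acetate buffer pH 5.5 with 5 mM DTT: enzyme at 1.5 nM final, 15 min compound preincubation at room temperature, then 2 uM Z-FR-AMC substrate. Activity taken as 60 s fluorescence increase at 360/450 nm.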
NS1 inh: inhibitors of influenza NS1 protein function; Potency, µM (highest dose often 46.1 µM), inactives show at the top dose activity, positive = more growth; actives 0.4% (n = 270,000); calls by dose curve; also: potency is read from the fitted curve at half-maximal effect; actives are rising curves; nearly all actives have a fitted effect of over 50% in size
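Read-out: OD600 growth recovery of NS1-expressing budding yeast. Cells grown overnight at 30C in -URA glucose medium, washed, resuspended and diluted 1:100 in 2% galactose assay medium, pH 6.0. Same strain lacking NS1 served as positive control.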
Flu NS1 inh: validation of influenza NS1 protein function inhibitors; shares compounds with NS1 inh; influenza NS1 function cell assay, 15-point titration; activity change, negative = inhibition, % at 32.9 µM; 1,400 tested, under 10 active; AID 492980; calls by dose curve; also: 0% is about no effect
PR8 titer: influenza NS1 inhibitors: inhibition of influenza A/PR/8/34 replication | virus titer (log TCID50), log10 TCID50 at 5 µM | shares compounds with NS1 inh | MDCK infected influenza A/PR/8/34, virus titer TCID50; hits give low values | actives 30% (n = 95); call rule not given here
* marks the source's active call; other numbers are inactive results; ? = inconclusive; . = no result shown. Shown is part of a subset that was picked to be rich in hits. Unless noted, calls follow the shape of the dose curve; as a rule, active = well fitted curve in the direction sought with a large enough effect; inconclusive = small, poorly fitted or top-dose-only effect, or another doubt; inactive = no such curve, though single readings can be large; an effect the other way counts as inactive or inconclusive.

SMILES	Cruzain inh noDet	Cruzain Triton	NS1 inh	Flu NS1 inh	others
CC(C)(C)c1ccc(OCc2ccc(C(=O)N/N=C3\CC4CC=CC34)cc2)cc1 (stereo not given)	-1%	-10%	12%	.
CS(=O)(=O)c1ccccc1C(=O)Nc1ccc(-c2nc3ccccc3[nH]2)cc1	.	.	-14%	.
N#CCCCS(=O)(=O)c1nnnn1-c1ccc(Br)cc1	6%	3%	.	.
COc1ccccc1NC(=O)NCC1(N(C)C)CCCCC1	.	.	?	-23
CC(C)OC(=O)c1c(NC(=O)c2cc3nc(-c4ccccc4)cc(C(F)(F)F)n3n2)sc2c1CCCC2	2%	3%	.	.
C[C@@H]1C[C@](C)(C(=O)c2ccco2)C=C1c1ccco1	-3%	1%	.	.
CCCCN(CCCNC(=O)c1cc(Nc2ccc(OC)c(OC)c2)nc2ccccc12)Cc1ccccc1	-3%	-9%	.	.
CN(C)C(=O)n1nnnc1Cc1ccc(-c2ccccc2)cc1	-2%	-2%	.	.
O=C(N/N=C1\CC2CC=CC12)c1ccc(COc2ccccc2)cc1 (stereo not given)	-14%	1%	5.6µM*	-16
CCCCN(C)CCNC(=O)c1cc2c(=O)n(C)c3ccccc3c2n1C	-4%	-5%	.	.
COc1ccc2oc(=O)c(-c3nnc(-c4ccc(C)cc4)o3)cc2c1	-7%	11%	.	.
Cc1ccc(S(=O)(=O)c2cc3c(=O)n4ccccc4nc3n(CC3CCCO3)c2=N)cc1C (stereo not given)	-28%	32µM*	8.9µM*	?
Oc1ccc(/C=N/N=C(c2ccccc2)c2ccccc2)c(O)c1O	-3%	-22%	-4%	.
CCOc1ccc(C(=O)Nc2cccc(NC(=O)c3ccco3)c2)cc1Cl	-3%	-9%	.	.
CC1CCN(C(=O)CSc2nc3ccccc3c(=O)n2Cc2ccc3c(c2)OCO3)CC1	-12%	3%	?	?
COc1ccc(SCc2cc(=O)c3cc(Cl)ccc3[nH]2)cc1	-6%	0%	.	.
CCC(CC)C(=O)N1CC(=O)Nc2ccc(C)cc2C1c1ccccc1 (stereo not given)	.	.	3%	.
Cc1cccc(-n2c(=O)c3c(c4cc(C)ccc4n3C)n(C)c2=O)c1	-3%	0%	.	.
Cc1cc2nc3c(=O)n(C4CCCCC4)c(=O)[nH]c3nc2cc1N	8%	-6%	7.9µM*	0
CN1CCN(C(=O)c2ccc3c(c2)N(Cc2cccc(Cl)c2)C(=O)c2ccccc2S3=O)CC1 (stereo not given)	.	.	17%	.
COc1ccc(-c2cc3nc(C)c(CCC(=O)Nc4ccccc4C(C)=O)c(C)n3n2)c(OC)c1	5%	-1%	.	.
Cc1cccc2cc(C#N)c(NCCNC(=S)NCCCN3CCOCC3)nc12	-3%	-8%	22%	.
O=C(NCCNC(=O)c1ccccc1)c1ccccc1	.	.	-1%	.
c1ccc(-c2nc(-c3cccc4ccccc34)c(Nc3ccc4ccccc4c3)o2)cc1	-23%	1%	.	.
CCC(O)c1nc2ccccc2n1CCOc1cc(C)cc(C)c1 (stereo not given)	?	-9%	.	.
SMILES	Cruzain inh noDet	Cruzain Triton	NS1 inh	Flu NS1 inh	others
Cc1nn(-c2ccccc2)c(N2CCCC2)c1/C=N/n1cnc2scc(-c3ccccc3)c2c1=O	-3%	-1%	-30%	.
Cc1cc(C)c(-c2cc(NC(=O)COC(=O)c3ccc(CO)cc3)n(-c3ccccc3)n2)cc1C	21%	-6%	11µM*	-14
Cc1cc2cc(CNS(=O)(=O)c3ccc4ccccc4c3)ccc2n1C	25µM*	-3%	10µM*	-22
COCCN1CCn2c(nc3cc(NC(=O)Cn4nc(C)c5ccccc5c4=O)ccc32)C1	.	.	?	7
O=C(O)CC(c1ccc(F)cc1F)N1Cc2ccccc2C1=O (stereo not given)	.	.	-2%	.
S=c1[nH]c2ncccc2o1	-5%	-4%	-1%	.
O=C(NCCc1ccccc1)C1CCN(S(=O)(=O)c2cccc3nsnc23)CC1	-6%	2%	-1%	.
Cc1ccc([N+](=O)[O-])cc1C	6%	1%	.	.
COC(=O)c1c(NC(=O)CN2CCCC(C)C2)c2c(C)cccc2n1C (stereo not given)	2%	-4%	5µM*	-19
COc1cccc(NC(=O)CSC2=Nc3ccccc3N=C(c3ccc(F)cc3)C2)c1	-5%	-5%	.	.
